Results on 5 molecules are retold here after PubChem BioAssay.

Results filed as inconclusive are left out. Calls of active or inactive are those of the source.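 How the source made its calls, unless noted: active means normalized viability below 100% at a tested concentration; inactive means the rest.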

Assay [1] can be described thus: growth inhibition of DIPG glioma cells, dose response, cell-based, SU-DIPG-XVII, MIPE5.0, CellTiter-Glo, qHTS (AID 1347060; cut-off not given, nearly all actives have AC50 up to about 26 µM;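 further: cells exposed to compound for 48 hours before viability readout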). To be noted: SU-DIPG-XVII viability, CellTiter-Glo ATP luminescence. A general note: In ATP-based viability assays light output follows the ATP content of the culture.
The nature of assay [2]: growth inhibition of DIPG glioma cells, dose response, cell-based, JHH-DIPG-1, MIPE4.0, CellTiter-Glo, qHTS (AID 1347062; cut-off not given, nearly all actives have AC50 up to about 27 µM;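 on AC50: cells exposed to compound for two days before readout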). The following applies: JHH-DIPG-1 viability, CellTiter-Glo ATP luminescence.
Assay [3] is described as follows: growth inhibition of DIPG glioma cells, dose response, cell-based, SU-DIPG-IV, MIPE4.0, CellTiter-Glo, qHTS (AID 1347063; cut-off not given, nearly all actives have AC50 up to about 30 µM;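 further: compound exposure lasted 48 hours before the viability readout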). To be noted: SU-DIPG-IV viability, CellTiter-Glo ATP luminescence.
A short description of assay [4]: viability loss in pontine glioma line – cell-based, SU-DIPG-XXV, MIPE5.0, CellTiter-Glo, qHTS, dose response (AID 1347065; cut-off not given, nearly all actives have AC50 up to about 26 µM;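 further: cells exposed to compound for 48 hours before ATP readout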). The following applies: CellTiter-Glo ATP luminescence.
A short description of assay [5]: SU-DIPG-VI glioma cell viability, MIPE4.0 library, CellTiter-Glo luminescence, qHTS (AID 1347066; cut-off not given, nearly all actives have AC50 up to about 30 µM;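 further: cells exposed to compound for 48 hours before readout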). To be noted: CellTiter-Glo ATP luminescence.
Assay [6] can be described thus: JHH-DIPG-1 glioma cell viability, MIPE5.0 library, CellTiter-Glo luminescence, qHTS (AID 1347067; cut-off not given, nearly all actives have AC50 up to about 26 µM;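 further: cells exposed to compound for 48 hours before readout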). The following applies: JHH-DIPG-1 glioma viability, CellTiter-Glo ATP luminescence.
A short description of assay [7]: SU-DIPG-XXV glioma cell viability, MIPE5.0 library, qHTS (AID 1347068; cut-off not given, nearly all actives have IC50 up to about 30 µM;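 further: cells exposed to compound for 48 hours before viability readout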). (qHTS replaces the single test concentration by a dilution series.)
Assay [8] can be described thus: modifiers of HSF1 nuclear foci, imaging, Selleck Cancer Library (AID 1347162; in the data active means plate-normalised HSF1 focus index below about 0.46). The following applies: human cells, at 10 µM; SSMD: measured here: HSF1 foci SSMD mean; cell count: measured here: cell number; plate-normalised HSF1 focus index: stronger effect = lower value.
The nature of assay [9]: ovarian cancer cell viability with rucaparib, profiling panel, oncology-focused library, rucaparib conditional (AID 1508598). To be noted: patient-derived ovarian cancer cells, CellTiter-Glo viability, 144 h, stronger effect = lower value.
Assay [10] is described as follows: sensitizers of A549 cells to miR-34 induction, primary screen, imaging, A549 dox-inducible miR-34, nuclei and caspase counts (AID 1347080;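 active means compounds whose cell count with miR-34 switched on is under 0.7 times the count with it off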). To be noted: A549 miR-34 inducible, Hoechst nuclei count, 48 h.
The nature of assay [11]: survival rescue of mitochondrial mutant cells in low glucose, primary screen, MELAS cybrids, Rieske KO mouse fibroblasts, CellTiter-Glo (AID 1508586;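 active means mean z-score across replicates of 1.96 or higher in either the MELAS or the Rieske mutant cell line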;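 further: z relative to plate mean and SD of compound and empty wells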).

For the molecule `CC1(C)CCC(c2ccc(Cl)cc2)=C(CN2CCN(c3ccc(C(=O)NS(=O)(=O)c4ccc(N[C@H](CCN5CCOCC5)CSc5ccccc5)c(S(=O)(=O)C(F)(F)F)c4)cc3)CC2)C1`, the AC50 in [1] is 8.33 µM (active); in [2], 18.7 µM (active); in assay [3], 2.09 µM (active); in [4], 0.148 µM (active); in assay [5] it was 0.59 µM (active); in [6], 7.42 µM (active). Further, the IC50 in assay [7] was 3.32 µM (active). Also, the SSMD in assay [8] was -3.49. Moreover, the cell count in [8] came out at 6830. In assay [8], the plate-normalised HSF1 focus index was 0.875 (inactive). Besides, the viability is 37.1% (active) in assay [9] (at 0.000305 µM, OCI-C5x cells, with rucaparib 10 µM, 100% = cells with rucaparib alone); 78.4% (active) in [9] (at 0.000305 µM, OCI-C5x cells, without rucaparib); 132% (inactive) in assay [9] (at 0.000305 µM, OCI-P5x cells, with rucaparib 20 µM, 100% = cells with rucaparib alone); 120% (inactive) in [9] (at 0.000305 µM, OCI-P5x cells, without rucaparib); 12.7% (active) in assay [9] (at 0.00122 µM, OCI-C5x cells, with rucaparib 10 µM, 100% = cells with rucaparib alone); 34.9% (active) in assay [9] (at 0.00122 µM, OCI-C5x cells, without rucaparib). Also, the viability in assay [9] (at 0.00122 µM, OCI-P5x cells, with rucaparib 20 µM, 100% = cells with rucaparib alone) was 118% (inactive); in assay [9] (at 0.00122 µM, OCI-P5x cells, without rucaparib) it was 106% (inactive); in [9] (at 0.00488 µM, OCI-C5x cells, with rucaparib 10 µM, 100% = cells with rucaparib alone) it was 32.2% (active); in assay [9] (at 0.00488 µM, OCI-C5x cells, without rucaparib) it was 62.4% (active); in assay [9] (at 0.00488 µM, OCI-P5x cells, with rucaparib 20 µM, 100% = cells with rucaparib alone), 127% (inactive); in assay [9] (at 0.00488 µM, OCI-P5x cells, without rucaparib) it was 105% (inactive). Further, the viability in assay [9] (at 0.0195 µM, OCI-C5x cells, with rucaparib 10 µM, 100% = cells with rucaparib alone) was 19.9% (active); in [9] (at 0.0195 µM, OCI-C5x cells, without rucaparib), 46.8% (active); in assay [9] (at 0.0195 µM, OCI-P5x cells, with rucaparib 20 µM, 100% = cells with rucaparib alone) it was 110% (inactive); in assay [9] (at 0.0195 µM, OCI-P5x cells, without rucaparib) it was 101% (inactive); in [9] (at 0.0781 µM, OCI-C5x cells, with rucaparib 10 µM, 100% = cells with rucaparib alone), 14.8% (active); in assay [9] (at 0.0781 µM, OCI-C5x cells, without rucaparib), 15.9% (active). Besides, the viability in assay [9] (at 0.0781 µM, OCI-P5x cells, with rucaparib 20 µM, 100% = cells with rucaparib alone) is 110% (inactive); in assay [9] (at 0.0781 µM, OCI-P5x cells, without rucaparib) it was 102% (inactive); in assay [9] (at 0.313 µM, OCI-C5x cells, with rucaparib 10 µM, 100% = cells with rucaparib alone) it was 10.6% (active); in assay [9] (at 0.313 µM, OCI-C5x cells, without rucaparib), 18.4% (active); in assay [9] (at 0.313 µM, OCI-P5x cells, with rucaparib 20 µM, 100% = cells with rucaparib alone) it was 100% (inactive); in [9] (at 0.313 µM, OCI-P5x cells, without rucaparib) it was 92.1% (active). Also, the viability in [9] (at 1.25 µM, OCI-C5x cells, with rucaparib 10 µM, 100% = cells with rucaparib alone) is 10.8% (active); in [9] (at 1.25 µM, OCI-C5x cells, without rucaparib), 15.2% (active); in assay [9] (at 1.25 µM, OCI-P5x cells, with rucaparib 20 µM, 100% = cells with rucaparib alone) it was 90.1% (active); in assay [9] (at 1.25 µM, OCI-P5x cells, without rucaparib), 88.9% (active); in assay [9] (at 5 µM, OCI-C5x cells, with rucaparib 10 µM, 100% = cells with rucaparib alone), 4.72% (active); in [9] (at 5 µM, OCI-C5x cells, without rucaparib), 11.9% (active). The viability in assay [9] (at 5 µM, OCI-P5x cells, with rucaparib 20 µM, 100% = cells with rucaparib alone) is 0.895% (active); in [9] (at 5 µM, OCI-P5x cells, without rucaparib), 10.5% (active).
Take `CNC(=O)Nc1ccc(-c2nc(N3CC4CCC(C3)O4)c3cnn(C4CCC5(CC4)OCCO5)c3n2)cc1`: the AC50 in [1] was 0.742 µM (active); in assay [2], 1.87 µM (active); in assay [3] it was 0.0264 µM (active); in [4], 0.332 µM (active); in assay [6] it was 1.48 µM (active). For the same molecule, the IC50 in [7] is 1.86 µM (active). The fold change in assay [10] (stronger effect = lower value, cell number ratio, induced over uninduced) was 1.12 (inactive); in assay [10] (measured here: relative caspase fold change +Dox/-Dox) it was 0.588. For the same molecule, the cell count in assay [10] (measured here: total cells with miR-34 induction, stronger effect = lower value) was 3730; in [10] (measured here: total cells without miR-34 induction) it was 3320. In addition, the z-score in assay [11] (MELAS cybrid survival, CellTiter-Glo 48 h, stronger effect = higher value) is 3.93 (active); in assay [11] (Rieske KO mouse fibroblast survival, CellTiter-Glo 72 h) it was -1.7.
With `CCN1CCC(n2cc(CNc3cc(Cl)c4ncc(C#N)c(Nc5ccc(F)c(Cl)c5)c4c3)nn2)CC1`, the AC50 in assay [1] was 18.6 µM (active); in assay [2], 20.9 µM (active); in assay [3], 18.7 µM (active); in [4], 23.5 µM (active); in [5], 16.6 µM (active).
Regarding `CCc1ccc(C(=O)Nc2cc(CN3CCN(C)CC3)cc(C(F)(F)F)c2)cc1C#Cc1cnc2ccnn2c1`, the AC50 is 14.8 µM (active) in assay [1]; 10.5 µM (active) in [2]; 7.43 µM (active) in [3]; 11.8 µM (active) in assay [4]; 16.6 µM (active) in assay [5]; 13.2 µM (active) in assay [6]. For the same molecule, the IC50 in [7] is 14.8 µM (active).
As to `O=C1NC(=O)C(c2cnc3ccccn23)=C1c1cn2c3c(cccc13)CN(C(=O)N1CCOCC1)CC2`, the concentration at half-maximal activity (AC50) in assay [1] is 1.05 µM (active); in assay [3], 0.00833 µM (active); in assay [4], 11.8 µM (active); in [6] it was 18.6 µM (active). Moreover, the result in assay [2] was inactive. Further, in assay [7], the IC50 is 18.6 µM (active).

One may read the AC50 as the midpoint of the concentration-response curve, whichever way the signal moves. The IC50 is the point on the concentration scale where inhibition reaches its midpoint. By viability is commonly meant a read-out of living cells in per cent, often relative to untreated cells.
